# Laboratory results from PubChem BioAssay.
# The source made the active and inactive calls. No rule for the calls is given here.
# Biological target: Pantothenate synthetase (Mycobacterium tuberculosis (strain ATCC 25618 / H37Rv)) (UniProt P9WIL5)
# Assay: Coupled enzyme confirmation of inhibitors against recombinant Mtb PanC (AID 375);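 also: 0% = full reaction with vehicle and 100% = no enzyme background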
# Details: coupled enzyme assay; at 10 µM, hits give high values
# Sequence of Pantothenate synthetase (Mycobacterium tuberculosis (strain ATCC 25618 / H37Rv)) (P9WIL5 whole entry, looked up): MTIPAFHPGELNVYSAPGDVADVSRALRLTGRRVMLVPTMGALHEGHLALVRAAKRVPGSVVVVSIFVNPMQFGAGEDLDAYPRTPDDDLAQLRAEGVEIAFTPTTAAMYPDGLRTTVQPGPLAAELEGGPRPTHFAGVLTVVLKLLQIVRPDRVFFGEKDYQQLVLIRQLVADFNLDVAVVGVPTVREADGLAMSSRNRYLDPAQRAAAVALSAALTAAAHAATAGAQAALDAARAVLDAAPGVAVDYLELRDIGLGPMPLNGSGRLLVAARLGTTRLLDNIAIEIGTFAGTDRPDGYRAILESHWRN
row,SMILES,inhibition
1,COc1cccc(Oc2ccc(N)cn2)c1,0% (inactive)
2,C=CCOc1nc(N(C)C)nc(N(C)C)n1,7% (inactive)
3,CCOC(=O)c1csc(NC(=O)C2CCCCC2)n1,2% (inactive)
4,COc1ccc(C)cc1NC(=O)CNC(=O)Cn1ccc2ccccc2c1=O,5% (inactive)
5,CC1=C(c2ccc(Cl)cc2)[N+](=O)C(C)(C)N1[O-],0% (inactive)
6,COc1ccc(C2=NOC(C(=O)Nc3cc(Br)ccc3O)C2)cc1OC (centres undefined),3% (inactive)
7,COc1ccc(-c2nc(CSCC(=O)N3CCN(c4cccc(C)c4)C(C)C3)c(C)o2)cc1OC (centres undefined),0% (inactive)
8,O=C(COC(=O)C1CC(=O)N(c2ccccc2)C1)c1ccccc1 (centres undefined),0% (inactive)
9,O=C1CCn2nc(-c3ccc(Cl)cc3)cc2N1,0% (inactive)
10,CCC(C)(NC(=O)CNC(C)=O)C(=O)NC1CCCCC1 (centres undefined),0% (inactive)
11,COc1ccc(NS(=O)(=O)c2coc(C(N)=O)c2)cc1Cl,0% (inactive)
12,CN(CCCNC(=O)c1cn(C)c2ccc(S(=O)(=O)N(C)C)cc2c1=O)c1ccccc1,4% (inactive)
13,NC(=O)CN1C(=O)C(O)(CC(=O)c2ccccc2O)c2ccccc21 (centres undefined),0% (inactive)
14,COc1ccc2c(c1OC)C(=O)OC2Nn1cncn1 (centres undefined),2% (inactive)
15,CCn1c(=O)cc(OCC(=O)NC2CCCCC2)c2ccccc21,0% (inactive)
16,CC(=O)c1ccc(NC(=O)c2cc(CC(C)C)on2)cc1,0% (inactive)
17,O=S1(=O)C=CC(Nc2cccc(Cl)c2)C1 (centres undefined),0% (inactive)
18,CCCCn1c(SCC(=O)N2CC(=O)Nc3ccccc32)nnc1-c1ccoc1C,3% (inactive)
19,O=C(Nc1ccc(Br)c2cccnc12)c1ccc(Cn2cc(Cl)cn2)o1,1% (inactive)
20,Cc1cc(C(=O)CSc2nnc(-c3ccco3)o2)c(C)n1CC1COc2ccccc2O1 (centres undefined),0% (inactive)

row,SMILES,inhibition
1,CS(=O)(=O)N1CCc2cc(S(=O)(=O)Nc3ccc4oc5c(c4c3)CCCC5)ccc21,3% (inactive)
2,Cc1[nH]n2c(=O)cc(Cc3ccccc3)nc2c1C#N,0% (inactive)
3,CCc1nnc(NC(=O)c2ccc(COc3ccc(C)cc3)o2)s1,1% (inactive)
4,CCN(C#N)c1nc(NC(C)C)nc(NC(C)C)n1,5% (inactive)
5,O=c1c2cc3ccccc3n2cnn1Cc1ccccc1F,0% (inactive)
6,CCOC(=O)n1c(SCC(=O)N(CC)CC)nc2ccccc21,0% (inactive)
7,O=C(C1COc2ccccc2O1)N1CCCC1 (centres undefined),0% (inactive)
8,CCOC(=O)c1cc2sccc2n1CC(=O)Nc1ccc(OC)cc1OC,0% (inactive)
9,COc1cc(=O)[nH]c(SCc2c(F)c(F)c(F)c(F)c2F)n1,2% (inactive)
10,CCC1Oc2ccc(C)cc2N(CC(=O)NCCCN2CCCCC2CC)C1=O (centres undefined),4% (inactive)
11,O=C(CSCc1ccccn1)Nc1ccccc1,0% (inactive)
12,O=S(=O)(c1cccc(-c2nnco2)c1)N1CCCC1,0% (inactive)
13,COC(=O)c1[nH]c2ccc(C)cc2c1NC(=O)CN1CCN(C(=O)c2ccccc2)CC1,4% (inactive)
14,CCc1nnc2c3cnn(-c4ccccc4)c3ncn12,0% (inactive)
15,CCCNC(=O)N1CCN(S(=O)(=O)c2ccc(C)c(C)c2)CC1,4% (inactive)
16,O=C(CCOc1ccccc1)NCc1ccccc1,0% (inactive)
17,Cc1cccc(-c2nnc(SCC#N)n2-c2cccc(Cl)c2)c1,0% (inactive)
18,CC1CCCN(C(=O)CN2CCN(C(=O)c3ccco3)CC2)C1 (centres undefined),0% (inactive)
19,C(=C\c1ccccc1)/CN1CCN(Cc2ccc3c(c2)OCCO3)CC1,1% (inactive)
